TDP1 cell noCPT = qHTS for Inhibitors of human tyrosyl-DNA phosphodiesterase 1 (TDP1): qHTS in cells in absence of CPT. DT40 Tdp1-/- hTDP1 cells, no CPT, ATP luminescence, 48 h. Potency, µM (doses to about 46.2 µM), for inactives: at the top dose activity change, negative = growth inhibition, actives largely listed as inhibitors. actives 15% (n = 420,000). AID 686978, 2013; note: potency is the fitted concentration of half-maximal effect; nearly all actives have a fitted effect of over 55% in size
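Luminescent ATP content (CellTiter-Glo) served as the growth readout. Knockout chicken DT40 cells expressing human TDP1 were exposed to compounds without camptothecin for a minimum 48 hr at 37 °C.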
HT1080NT lethal = kills 2HG-producing HT-1080-NT fibrosarcoma cells. HT-1080-NT fibrosarcoma viability, CellTiter-Glo ATP luminescence, 48 h. Potency, µM (doses to about 46.1 µM), for inactives: at the top dose activity, negative = less viability, most hits filed as cytotoxic. actives 1.6% (n = 360,000). AID 686970;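 note: NT is the 2HG producing partner of a matched IDH1 knockdown line; potency is the fitted concentration of half-maximal effect; 0% = DMSO-treated cells and -100% = media-only wells without cells; nearly all actives have a fitted effect of over 55% in size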
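Fibrosarcoma NT cells, 750 per well in 5% FBS RPMI, were exposed to compound for 48 hours. Viability: CellTiter-Glo luminescence.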
IL1B secr inh = inhibitors of inflammasome signaling (IL-1 beta secretion). THP-1 LPS/ATP IL-1B secretion, AlphaLISA, 16 h; active compounds read low. activity change, % at 57.5 µM. actives 4.7% (n = 360,000). AID 743279; in the data active = activity change below about -50%; inconclusive = mostly about -30% to -49%
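THP-1 cells pretreated 1 hr with compounds (up to 57.5 uM final), then stimulated with LPS (250 ng/mL final) plus ATP (1.25 mM final); secreted IL-1B measured by AlphaLISA after 16 hr, decreased signal indicating inhibition.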
uPA generation = inhibitors of cell surface uPA generation; cell surface uPA generation assay, qHTS; Potency, µM (titrated, usually from 38.3 µM), inactives show at the top dose activity change, negative = inhibition, hits mostly inhibitors; actives 0.31% (n = 330,000); AID 540303; active = well fitted inhibition curve with a large enough effect; inconclusive = small, poorly fitted or top-dose-only effect; inactive = no such curve, though single readings can be large or run the other way; tested in mouse RAW 264.7 cells; note: potency is the fitted concentration of half-maximal effect; nearly all actives have a fitted effect of over 55% in size
TDP1 cell CPT = DT40-hTDP1 cell growth loss with CPT. Potency, µM (highest dose often 46.2 µM), inactives show at the top dose activity change, negative = growth inhibition, actives largely listed as inhibitors. actives 12% (n = 420,000). chicken DT40 Tdp1-/-;hTDP1 cells + 20 nM CPT, ATP luminescence, 48 h; note: potency is the fitted concentration of half-maximal effect; nearly all actives have a fitted effect of over 55% in size
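Chicken DT40 Tdp1-/- cells stably complemented with human TDP1 were seeded at 400 cells/well in medium containing 20 nM camptothecin, exposed to pin-transferred compounds, and grown at 37 °C for at least 48 hr. Viability was read as ATP luminescence.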
HT1080 IDH1KD tx = toxicity to HT-1080 IDH1 knockdown cells (counter line) | AID 686971 | Potency, µM (doses to about 46.1 µM), for the others: at the highest dose activity, negative = toxicity, actives largely listed as cytotoxic | actives 2% (n = 360,000) | HT-1080 IDH1 knockdown viability, ATP luminescence, 48 h;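 note: potency is the fitted concentration of half-maximal effect; 0% = DMSO wells and -100% = cell-free medium wells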
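Cytotoxicity counter-line: IDH1KD HT-1080, 48 h, CellTiter-Glo. Curves classed by r2, magnitude and activity.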
* hit, by the source's call; u = inconclusive; x = not tested or not shown. An excerpt weighted towards active compounds, which were near 19% of everything screened. Unless noted, calls come from the whole dose curve; as a rule, active = well fitted curve in the direction sought with a large enough effect; inconclusive = small, poorly fitted or top-dose-only effect, or another doubt; inactive = no such curve, though single readings can be large; an effect the other way counts as inactive or inconclusive. Unless noted, % is set by controls: 0 for no effect and ±100 for the full control effect.

SMILES	TDP1 cell noCPT	HT1080NT lethal	IL1B secr inh	uPA generation	TDP1 cell CPT	HT1080 IDH1KD tx
Cc1cc2c(cc1S(=O)(=O)Nc1cccc(Cl)c1C)OCCN2C	18µM*	x	x	x	u	x
Cc1ccc(/C=N/Nc2nc(C)cc(C)n2)cc1	u	4%	4	-2%	16%	5%
COCCNC(=O)C1(C)CCCN(CCOc2ccc(Cl)cc2)C1 (stereo not drawn)	15µM*	18%	-1	x	u	11%
Nc1nc(SCc2ccc(F)cc2)ns1	-28%	-20%	2	4%	17%	-20%
O=c1[nH]c(-c2ccc(F)cc2)nc2c1sc(=S)n2-c1ccccc1	6.5µM*	-1%	40	-1%	u	-2%
COC(=O)C[C@@H]1CC[C@@H](NC(C)=O)[C@@H](CO)O1	-2%	-1%	-7	x	-8%	19%
COc1cc(NC(=O)Cn2nc3c(cc2=O)CC(C)CC3)cc(OC)c1OC (stereo not drawn)	-26%	x	x	x	-15%	x
CC(C)(CO)[C@@H](O)C(=O)NCCCC(=O)O	-8%	x	x	x	0%	x
CC(Oc1ccc(F)cc1)c1nnc(SCC(=O)N(c2ccccc2)C2CCS(=O)(=O)C2)o1 (stereo not drawn)	-84%	1%	-2	-7%	u	-8%
COc1ccccc1NS(=O)(=O)c1ccc2ccccc2c1	-3%	3%	15	0%	-19%	-1%
N#Cc1ccc(C(=O)N2CCCC(c3cc(C(=O)NCc4cccnc4)no3)C2)cc1 (stereo not drawn)	u	u	18	x	u	3%
COc1ccc(CC(=O)Nc2ccc3nc(SC)sc3c2)cc1OC	u	-24%	36	2%	-22%	-20%
CC12CCC(C1)C(C)(C)C2=O (stereo not drawn)	-1%	x	x	x	-27%	x
O=C(Nc1cccc2ccccc12)N(c1ccccc1)c1ccccc1	21µM*	-3%	0	2%	21µM*	-1%
CCOCCn1c(CN2CCC(Cc3ccccc3)CC2)nc2c1c(=O)n(C)c(=O)n2C	11µM*	0%	40	8%	18µM*	13%
Cc1cc(N2CCCCC2)nc(NCc2ccccc2)n1	7.3µM*	-16%	-99*	-9%	10µM*	u
O=C(N=Nc1c(O)n(Cc2ccccc2)c2ccccc12)c1ccc(O)cc1	23µM*	4%	u	-7%	u	21%
OCCOCCn1c(CCNc2nc(-c3ccc(F)cc3)cs2)nc2cc(C(F)(F)F)ccc21	u	-3%	-15	-14%	u	-4%
COc1ccc(Nc2nccc(-c3cccc(N)c3)n2)cc1	u	u	-87*	u	u	u
COc1cc(CNC(=O)c2cc(-c3ccc(F)cc3OC)n[nH]2)cc(OC)c1	-10%	17%	0	x	-20%	22%
NC(=O)c1nc(C(=O)N2CCN(c3ccccc3)CC2)c2ccccc2n1	-19%	1%	45	-30%	-25%	-1%
Cc1ccc(NS(=O)(=O)c2ccc3c(c2)NC(=O)CCS3)c(C)c1	u	-25%	-6	-4%	23µM*	-10%
Cc1ccc(C)c(-c2cc(C(=O)Nc3sc(C)c(C)c3C(N)=O)c3ccccc3n2)c1	u	u	u	x	21µM*	u
CC1=NN(c2ccccc2)C(=O)C1C(=S)SC1CC(=O)NC1=O (stereo not drawn)	29µM*	-2%	14	x	u	-13%
O=c1c(O)c(-c2ccccc2)oc2cc(O)cc(O)c12	30µM*	-5%	52	4%	u	-5%
SMILES	TDP1 cell noCPT	HT1080NT lethal	IL1B secr inh	uPA generation	TDP1 cell CPT	HT1080 IDH1KD tx
CC(=O)OC1COC(n2c(O)c(N=NC(N)=S)c3ccccc32)C(OC(C)=O)C1OC(C)=O (stereo not drawn)	0%	8%	7	7%	-25%	13%
N#C/C(=N\Nc1cccc(C(F)(F)F)c1)C(=O)c1csc(-c2cccnc2)n1	26µM*	-9%	23	-10%	16µM*	u
O=C(Nc1ccc(F)cc1F)N1CCc2c(sc3c2CCCC3)C1c1ccc(F)cc1 (stereo not drawn)	18µM*	x	x	x	u	x
CCCN(C)C1CN(Cc2cn(Cc3ccc(F)cc3)nn2)S(=O)(=O)C1 (stereo not drawn)	-9%	22%	-8	x	6%	-1%
Cc1cc(CN2CCCCC2C(=O)Nc2ccc(Oc3cccnc3)cc2)oc1C (stereo not drawn)	u	-1%	-3	8%	u	-3%
COc1ccc(CNc2ccc(S(N)(=O)=O)cc2)c(OC)c1OC	-8%	-5%	-4	0%	-24%	-3%
CCCCNC(=O)c1nc(C2CCNCC2)oc1-c1ccccc1	u	-1%	-21	x	u	-1%
Cc1ccc(-n2nc3c([n+]2[O-])CCc2c-3no[n+]2[O-])cc1	16µM*	23%	-78*	-14%	u	30%
Cc1cccc2c(N=O)c(O)[nH]c12	u	-10%	u	6%	u	-2%
COc1ccc(-n2c(=O)cnc3cnc(N4CCOCC4)nc32)cc1	-22%	x	x	x	u	x
Cc1ccc(NC(=O)c2cc(-c3cc(F)ccc3OCC3CCCO3)n[nH]2)cc1NS(C)(=O)=O (stereo not drawn)	15µM*	u	-4	x	15µM*	u
CC(C)c1ccc([C@@H]2O[C@H](CCc3ccccc3)CC3=C2C(=O)OC(C)(C)O3)cc1	16µM*	-5%	20	x	u	-19%
O=C1C=CC(=O)N1c1ccc(Nc2ccccc2)cc1	5.8µM*	-18%	-30	-14%	5.8µM*	-10%
COc1cc(/C=C/C(=O)Nc2nnc(CC(C)(C)C)s2)cc(OC)c1OC	21µM*	9%	-4	6%	u	10%

Screens from PubChem.
